PubChem BioAssay (NCATS)
Inconclusive results are not listed. Where a call stands in place of a potency, no number is given. Activity calls are given as the source filed them. Calls come from the whole dose curve; as a rule, active = well fitted inhibition curve with a large enough effect; inconclusive = small, poorly fitted or top-dose-only effect; inactive = no such curve, though single readings can be large or run the other way.

assay: qHTS assay for measurement of the activity of small molecule inhibitors on Zika virus induced Caspase-3 activity in human iPSC derived neural progenitor cells (hNPCs) (AID 1224857); details: hNPCs ZIKV-induced caspase-3/7, Caspase-Glo luminescence, 6 h; series mostly up to 45.7 µM; note: nearly all actives have a fitted effect of over 65% in size
Source text: National Center for Advancing Translational Sciences [NCATS]
Johns Hopkins University School of Medicine
Increase in the Caspase-3 activity indicates an activation of apoptosis cell death pathway caused by Zika virus infection in certain types of neuronal cells including human neural progenitor cells (hNPCs), astrocytes, and astrocytoma cell line (SNB-19). This cell-based caspase-3 activity assay measures the increased caspase-3 activity in the human iPSC derived neural progenitor cells (hNPCs) after a 6-hour Zika virus infection with a luminescence readout. A decrease in the luminescence signal in this assay by small molecule treatment indicates an inhibitory effect of that small molecule on the Zika virus induced caspase-3 activity that may correlate with its effect on reduction of Zika virus caused cell death.
The medium for hNPCs consists of DMEM/F12, N2 supplement (ThermoFisher, Cat.# 17502048), NEAA (ThermoFisher, Cat. # 11140050), 2 ug/ml heparin, 2 uM cyclopamine, and B27 (ThermoFisher, Cat. # 17504044). A Caspase-Glo 3/7 assay kit (catalog number G8092; Promega, Madison, WI) was used to detect caspase-3 activity induced by Zika virus infection in human cells. The reagent mixture was reconstituted as described in the protocol from the manufacturer. Polystyrene tissue culture treated and PDL coated white plates were obtained from Greiner Bio-One (Monroe, NC). Cells were seeded in 384- or 1536-well assay plates and cultured at 37 C with 5% CO2 for 16 to 20 hours. The typical cell seeding density in the 1536-well plate assay is 350 cells/well in 3 ul medium for hNPCs in tissue culture treated plates. Compounds were added to cells and incubated for one hour before addition of ZIKV solution to cells (2 FFU/cell). After incubation at 37 C with 5% CO2 for 6 hours, the reagent mixture of Caspase-Glo 3/7 assay kit was added to each well, followed by incubation at room temperature for 30 minutes. The luminescence intensity of the assay plates was measured using a ViewLux plate reader (PerkinElmer). Data were normalized by using the cell-containing wells without ZIKV as a negative control (0% induction of caspase 3/7 activity) and wells containing ZIKV infected cells (Caspase-3 activity induced) as a positive control (100% induction of caspase 3 activity). The percentage inhibitions of the increased Caspase-3 activity by small molecule inhibitors were then calculated.

| SMILES | Potency |
| --- | --- |
| N#C/C(=C1\SCC(c2ccccc2Cl)S1)n1ccnc1 (stereo not given) | inactive |
| C=C[C@@]1(C)CC(=O)[C@]2(O)[C@@]3(C)[C@@H](O)CCC(C)(C)[C@@H]3[C@H](O)[C@H](OC(C)=O)[C@@]2(C)O1 | inactive |
| Cc1cn([C@H]2C[C@H](F)[C@@H](CO)O2)c(=O)[nH]c1=O | inactive |
| COc1cc(C(=S)N2CCOCC2)ccc1O | inactive |
| Cc1c(-c2ccccc2)oc2c(C(=O)OCCN3CCCCC3)cccc2c1=O | inactive |
| CCCCCCCC/C=C\CCCCCCCCN | inactive |
| Nc1ccc(C(=O)NCC(=O)O)cc1 | inactive |
| CCCCC(CC)CN1CN(CC(CC)CCCC)CC(C)(N)C1 (stereo not given) | inactive |
| CCNC(=O)/C=C/c1cccc(Br)c1 | inactive |
| CC(C)(C)CC(C)(C)c1ccc(O)c(-n2nc3ccccc3n2)c1 | inactive |
| Cc1ccccc1OCC(O)CO (stereo not given) | inactive |
| CCCCCCCCCCCCSCCOCCO | inactive |
| CN1CCc2cccc3c2[C@H]1Cc1ccc(O)c(O)c1-3 | inactive |
| CCCc1ncc(C[n+]2ccccc2C)c(N)n1 | inactive |
| CN1CCN(C2=Nc3cc(F)ccc3Cc3ccccc32)CC1 | inactive |
| CCCN(CCC)S(=O)(=O)c1ccc(C(=O)O)cc1 | inactive |
| Nc1ccc(S(=O)(=O)Nc2cnc3ccccc3n2)cc1 | inactive |
| COc1ccc(CN(CCN(C)C)c2ncccn2)cc1 | inactive |
| CCOc1ccc(NC(C)=O)cc1 | inactive |
| CCOC(=O)c1c(N)sc2c1CCN(Cc1ccccc1)C2 | inactive |

| SMILES | Potency |
| --- | --- |
| CC(=O)Nc1ccc(OCC(O)CNC(C)C)cc1 (stereo not given) | inactive |
| CCN1CCN(C(=O)N[C@@H](C(=O)N[C@@H]2C(=O)N3C(C(=O)O)=C(CSc4nnnn4C)CS[C@H]23)c2ccc(O)cc2)C(=O)C1=O | inactive |
| O=C(Nc1cccc(C2=NCCN2)c1)Nc1cccc(C2=NCCN2)c1 | inactive |
| O=[N+]([O-])c1ccc(/C=N\O)o1 | inactive |
| COC(=O)C(c1ccccc1Cl)N1CCc2sccc2C1 (stereo not given) | inactive |
| CCCCCCCCCCCCCC(=O)OC(C)C | inactive |
| O=C(O)c1ccc(S(=O)(=O)N(Cl)Cl)cc1 | inactive |
| C#C[C@]1(O)CC[C@H]2[C@@H]3[C@H](C)CC4=C(CCC(=O)C4)[C@H]3CC[C@@]21C | inactive |
| CC(=O)O[C@H]1C[C@@H]2CC[C@@H]3[C@H](CC[C@@]4(C)[C@H]3C[C@H]([N+]3(C)CCCCC3)[C@@H]4OC(C)=O)[C@@]2(C)C[C@@H]1N1CCCCC1 | inactive |
| c1ccc(CC2=NCCN2)cc1 | inactive |
| N/C(=N\N=C\c1ccc(Cl)cc1)N/N=C/c1ccc(Cl)cc1 | inactive |
| C[N+]1(CC2COC(c3ccccc3)(C3CCCCC3)O2)CCCCC1 (stereo not given) | inactive |
| CC(=O)NCCCCCC(=O)O | inactive |
| C=C1c2cccc(O)c2C(O)=C2C(=O)[C@]3(O)C(O)=C(C(N)=O)C(=O)[C@@H](N(C)C)[C@@H]3[C@@H](O)[C@H]12 | inactive |
| CC(=O)N[C@@H](CCC(=O)O)C(=O)O | inactive |
| O=C(Nc1ccc([N+](=O)[O-])cc1)Nc1ccc([N+](=O)[O-])cc1 | inactive |
| O=C(Nc1ncc([N+](=O)[O-])s1)c1cccs1 | inactive |
| CO[C@]12C[C@@H](COC(=O)c3cncc(Br)c3)CN(C)[C@@H]1Cc1cn(C)c3cccc2c13 | inactive |
| O=C(NC1CCN(CCc2c[nH]c3ccccc23)CC1)c1ccccc1 | inactive |
| CCOC(=O)[C@@](C)(N)Cc1ccc(O)c(O)c1 | inactive |
